# Laboratory results taken from the supplement of paper PMC10037445.
# Where “and” joins values, the source holds several entries; their conditions need not be identical. Equal entries are not always repeated. Whole data set: some 2,900 compounds, median “NF-kB SEAP reporter activity, fold change vs agonist alone” near 0.99, cut for the highest 2% near 2.6. Many of the other results were omitted from the sample, so the highest values are more common in it than they were.
# Key:
# RAW-Dual [1] = experiment: NF-kB SEAP reporter activity, fold change vs agonist alone; cytotoxicity flag (confluency mask): not cytotoxic; higher = enhanced NF-kB activity
# Procedure, shortened: (§1)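 Supernatant from RAW-Dual macrophages was read after 20 hours for IRF by QuantiLuc luminescence and for NF-κB by QuantiBlue absorbance at 620 nm. The cells (50,000 cells/well in DMEM, 384-well plates, 37 °C, 5% CO2) had received 50 nL of library stock by pin tool and, 1 h later, a PRR agonist. Reporter activity is expressed relative to agonist-alone wells as fold change, and wells were flagged cytotoxic if IncuCyte confluency was under 70% of agonist controls in both mask sets.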
# RAW-Dual [2] = experiment: NF-kB SEAP reporter activity, fold change vs agonist alone; higher = enhanced NF-kB activity
# Procedure, shortened: as §1
# RAW-Dual [3] = experiment: NF-kB SEAP reporter activity, fold change vs agonist alone; cytotoxicity flag (confluency mask): cytotoxic (confluency <70% of control); higher = enhanced NF-kB activity
# Procedure, shortened: as §1
# [4] = agonist: ODN 1826 (TLR9) 0.5 ug/mL
# [5] = agonist: Pam2CSK4 (TLR2/6) 0.1 ug/mL
# [6] = agonist: Pam3CSK4 (TLR2/1) 0.1 ug/mL
# [7] = library stock concentration (final ~1000-fold dilution): 10 mM, cytotoxicity flag (confluency mask): not cytotoxic, agonist: Imiquimod (TLR7) […]
# [8] = library stock concentration (final ~1000-fold dilution): 10 mM, cytotoxicity flag (confluency mask): not cytotoxic, agonist: MPLA (TLR4) […]
# [9] = library stock concentration (final ~1000-fold dilution): 10 mM, cytotoxicity flag (confluency mask): cytotoxic (confluency <70% of control), agonist: Imiquimod (TLR7) […]
# [10] = library stock concentration (final ~1000-fold dilution): 10 mM, cytotoxicity flag (confluency mask): cytotoxic (confluency <70% of control), agonist: MPLA (TLR4) […]
compound,measurement,setting,value
CC(C)CC(NP(=O)(O)OC1OC(C)C(O)C(O)C1O)C(=O)NC(Cc1c[nH]c2ccccc12)C(=O)O (configuration not stated) (library stock concentration (final ~1000-fold dilution): 10 mM),NF-kB SEAP reporter activity,RAW-Dual [1]; agonist: LPS (TLR4) 0.1 ug/mL,1.04
same,NF-kB SEAP reporter activity,RAW-Dual [1]; [4],0.986
same,NF-kB SEAP reporter activity,RAW-Dual [1]; [5],1.05
same,NF-kB SEAP reporter activity,RAW-Dual [1]; [6],1.41
CC(C)CC(NP(=O)(O)OC1OC(C)C(O)C(O)C1O)C(=O)NC(Cc1c[nH]c2ccccc12)C(=O)O (configuration not stated),NF-kB SEAP reporter activity,RAW-Dual [2]; [7],0.973
same,NF-kB SEAP reporter activity,RAW-Dual [2]; [8],1.03
CCc1ccc(NC(=O)Nc2c[nH]c3ccccc23)cc1 (library stock concentration (final ~1000-fold dilution): 1 mM),NF-kB SEAP reporter activity,RAW-Dual [1]; agonist: LPS (TLR4) 0.1 ug/mL,0.445
same,NF-kB SEAP reporter activity,RAW-Dual [1]; [4],0.702
same,NF-kB SEAP reporter activity,RAW-Dual [1]; [5],0.417
same,NF-kB SEAP reporter activity,RAW-Dual [1]; [6],0.365
CCc1ccc(NC(=O)Nc2c[nH]c3ccccc23)cc1,NF-kB SEAP reporter activity,"RAW-Dual [2]; library stock concentration (final ~1000-fold dilution): 1 mM, cytotoxicity flag (confluency mask): not cytotoxic, agonist: Imiquimod (TLR7) […]",0.782
same,NF-kB SEAP reporter activity,"RAW-Dual [2]; library stock concentration (final ~1000-fold dilution): 1 mM, cytotoxicity flag (confluency mask): not cytotoxic, agonist: MPLA (TLR4) […]",0.736
CN(C(=O)n1cnc(-c2ccc[n+]([O-])c2)c1)C1CCCCC1,NF-kB SEAP reporter activity,RAW-Dual [2]; [7],0.995
same,NF-kB SEAP reporter activity,RAW-Dual [2]; [8],1.03
CN(C(=O)n1cnc(-c2ccc[n+]([O-])c2)c1)C1CCCCC1 (library stock concentration (final ~1000-fold dilution): 10 mM),NF-kB SEAP reporter activity,RAW-Dual [1]; agonist: LPS (TLR4) 0.1 ug/mL,1.04
same,NF-kB SEAP reporter activity,RAW-Dual [1]; [4],0.925
same,NF-kB SEAP reporter activity,RAW-Dual [1]; [5],0.966
same,NF-kB SEAP reporter activity,RAW-Dual [1]; [6],1.01
CC(=O)Oc1cc2c(cc1Cl)C(c1ccccc1C(=O)O)c1cc(Cl)c(OC(C)=O)cc1O2 (library stock concentration (final ~1000-fold dilution): 10 mM),NF-kB SEAP reporter activity,RAW-Dual [1]; agonist: LPS (TLR4) 0.1 ug/mL,1.48
same,NF-kB SEAP reporter activity,RAW-Dual [1]; [4],1.24
same,NF-kB SEAP reporter activity,RAW-Dual [1]; [5],1.12
same,NF-kB SEAP reporter activity,RAW-Dual [1]; [6],1.05
CC(=O)Oc1cc2c(cc1Cl)C(c1ccccc1C(=O)O)c1cc(Cl)c(OC(C)=O)cc1O2,NF-kB SEAP reporter activity,RAW-Dual [2]; [7],1.04
same,NF-kB SEAP reporter activity,RAW-Dual [2]; [8],1.41
COc1cc(C2CC(c3ccccc3)=NN2C(N)=S)cc(OC)c1OC (configuration not stated) (library stock concentration (final ~1000-fold dilution): 10 mM),NF-kB SEAP reporter activity,RAW-Dual [1]; agonist: LPS (TLR4) 0.1 ug/mL,1.16
same,NF-kB SEAP reporter activity,RAW-Dual [1]; [4],1.25
same,NF-kB SEAP reporter activity,RAW-Dual [1]; [5],0.997
same,NF-kB SEAP reporter activity,RAW-Dual [1]; [6],1.13
COc1cc(C2CC(c3ccccc3)=NN2C(N)=S)cc(OC)c1OC (configuration not stated),NF-kB SEAP reporter activity,RAW-Dual [2]; [7],1.58
same,NF-kB SEAP reporter activity,RAW-Dual [2]; [8],1.29
CCOc1cc(N2CCC(O)CC2)ccc1Nc1ncc2c(n1)N(C)c1ccccc1C(=O)N2C (library stock concentration (final ~1000-fold dilution): 10 mM),NF-kB SEAP reporter activity,RAW-Dual [1]; agonist: LPS (TLR4) 0.1 ug/mL,3.72
same,NF-kB SEAP reporter activity,RAW-Dual [1]; [4],1.57
same,NF-kB SEAP reporter activity,RAW-Dual [1]; [5],1
same,NF-kB SEAP reporter activity,RAW-Dual [1]; [6],1.48
O=C(c1ccc(C(=O)N2CCC(N3CCCC3)CC2)c(Nc2ccccc2)c1)N1CCC(N2CCCC2)CC1,NF-kB SEAP reporter activity,RAW-Dual [2]; [7],0.917
same,NF-kB SEAP reporter activity,RAW-Dual [2]; [8],1.12
COc1cc(N2CCN(C)CC2)ccc1Nc1ncc2c(n1)N(C)c1ccccc1C(=O)N2,NF-kB SEAP reporter activity,RAW-Dual [2]; [7],0.928
same,NF-kB SEAP reporter activity,RAW-Dual [2]; [8],1.03
COc1cc(N2CCC(N)CC2)ccc1Nc1ncc(Cl)c(-c2c[nH]c3ccccc23)n1,NF-kB SEAP reporter activity,RAW-Dual [2]; [9],0.251
same,NF-kB SEAP reporter activity,RAW-Dual [2]; [10],0.226
COc1cc(N2CCC(N)CC2)ccc1Nc1ncc(Cl)c(-c2c[nH]c3ccccc23)n1 (library stock concentration (final ~1000-fold dilution): 10 mM),NF-kB SEAP reporter activity,RAW-Dual [3]; agonist: LPS (TLR4) 0.1 ug/mL,0.166
same,NF-kB SEAP reporter activity,RAW-Dual [3]; [4],0.19
same,NF-kB SEAP reporter activity,RAW-Dual [3]; [5],0.0626
same,NF-kB SEAP reporter activity,RAW-Dual [3]; [6],0.118
CCOc1cc(N2CCC(O)CC2)ccc1Nc1ncc2c(n1)N(C)c1ccccc1C(=O)N2C,NF-kB SEAP reporter activity,RAW-Dual [2]; [7],1.23
same,NF-kB SEAP reporter activity,RAW-Dual [2]; [8],1.91
COc1cc(C(=O)N2CCC(N3CCN(C)CC3)CC2)ccc1Nc1ncc2c(n1)N(C)c1ccccc1C(=O)N2C,NF-kB SEAP reporter activity,RAW-Dual [2]; [7],1.48
same,NF-kB SEAP reporter activity,RAW-Dual [2]; [8],2.66
COc1cc(N2CCN(C)CC2)ccc1Nc1ncc2c(n1)N(C)c1ccccc1C(=O)N2 (library stock concentration (final ~1000-fold dilution): 10 mM),NF-kB SEAP reporter activity,RAW-Dual [1]; agonist: LPS (TLR4) 0.1 ug/mL,0.966
same,NF-kB SEAP reporter activity,RAW-Dual [1]; [4],0.514
same,NF-kB SEAP reporter activity,RAW-Dual [1]; [5],1.08
same,NF-kB SEAP reporter activity,RAW-Dual [1]; [6],1.61
O=C(c1ccc(Nc2nccc(-c3cc4ccccc4s3)n2)cc1)N1CCC(N2CCCC2)CC1 (library stock concentration (final ~1000-fold dilution): 10 mM),NF-kB SEAP reporter activity,RAW-Dual [3]; agonist: LPS (TLR4) 0.1 ug/mL,0.302 and 0.283
same,NF-kB SEAP reporter activity,RAW-Dual [3]; [4],0.179 and 0.19
same,NF-kB SEAP reporter activity,RAW-Dual [3]; [5],0.0736 and 0.0841
same,NF-kB SEAP reporter activity,RAW-Dual [3]; [6],0.128 and 0.186
COc1cc(C(=O)N2CCC(N3CCN(C)CC3)CC2)ccc1Nc1ncc2c(n1)N(C)c1ccccc1C(=O)N2C (library stock concentration (final ~1000-fold dilution): 10 mM),NF-kB SEAP reporter activity,RAW-Dual [1]; agonist: LPS (TLR4) 0.1 ug/mL,3.59
same,NF-kB SEAP reporter activity,RAW-Dual [1]; [4],0.264
same,NF-kB SEAP reporter activity,RAW-Dual [1]; [5],1.02
same,NF-kB SEAP reporter activity,RAW-Dual [1]; [6],2.01
CCOc1cc(C(=O)N2CCC(N3CCN(C)CC3)CC2)ccc1Nc1ncc2c(n1)N(C1CCCC1)c1ccccc1C(=O)N2C (library stock concentration (final ~1000-fold dilution): 10 mM),NF-kB SEAP reporter activity,RAW-Dual [3]; agonist: LPS (TLR4) 0.1 ug/mL,5.49
same,NF-kB SEAP reporter activity,RAW-Dual [3]; [4],1.31
same,NF-kB SEAP reporter activity,RAW-Dual [3]; [5],1.36
same,NF-kB SEAP reporter activity,RAW-Dual [3]; [6],3.42
O=C(c1ccc(C(=O)N2CCC(N3CCCC3)CC2)c(Nc2ccccc2)c1)N1CCC(N2CCCC2)CC1 (library stock concentration (final ~1000-fold dilution): 10 mM),NF-kB SEAP reporter activity,RAW-Dual [1]; agonist: LPS (TLR4) 0.1 ug/mL,0.933
same,NF-kB SEAP reporter activity,RAW-Dual [1]; [4],0.944
same,NF-kB SEAP reporter activity,RAW-Dual [1]; [5],1.04
same,NF-kB SEAP reporter activity,RAW-Dual [1]; [6],1.33
CCOc1cc(C(=O)N2CCC(N3CCN(C)CC3)CC2)ccc1Nc1ncc2c(n1)N(C1CCCC1)c1ccccc1C(=O)N2C,NF-kB SEAP reporter activity,RAW-Dual [2]; [9],1.44
same,NF-kB SEAP reporter activity,RAW-Dual [2]; [10],2.71
CC1OC(=O)C(C)C1CC(O)C(C)(O)C1CCC2(O)C3=CC(=O)C4CC(O)C(O)CC4(C)C3CCC12C (configuration not stated),NF-kB SEAP reporter activity,RAW-Dual [2]; [7],1.02
same,NF-kB SEAP reporter activity,RAW-Dual [2]; [8],1.05
